Assay results as given in PubChem BioAssay (Tox21).
Inconclusive results are not listed. The source made the active and inactive calls. Calls come from the whole dose curve; as a rule, active = well fitted curve in the direction sought with a large enough effect in the repeat runs; inconclusive = weak or mixed curves; inactive = no such curve, though single readings can be large; an effect the other way counts as inactive or inconclusive.

Tests used:
[1] = A CellTox Green Cytotoxicity Assay to monitor cytotoxicity in HEK293 cells - 40 hour (AID 1224871); conditions: CellTox Green fluorescence; series mostly up to 76.8 µM; note: nearly all actives have a fitted effect of over 45% in size
Procedure, shortened: (§1)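 Fluorescence from a DNA-binding dye excluded by viable cells was measured repeatedly in the same HEK293 wells (600 cells/well) during continuous compound exposure at 37 C. Each assay gives one read point: 0, 8, 16, 24, 32 or 40 h.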

[2] = qHTS RealTime-Glo MT Cell Viability Assay in HepG2 cells - 8 hour (AID 1224873); conditions: RealTime-Glo luminescence; series mostly up to 76.8 µM; note: nearly all actives have a fitted effect of over 55% in size
Procedure, shortened: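 HepG2 cells (600/well) mixed with RealTime-Glo MT reagent, settled 5 h at 37 C/5% CO2 before compound addition. Nonlytic NanoLuc luminescence from viable-cell prosubstrate reduction read repeatedly during 40 h treatment at 37 C.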

[3] = A CellTox Green Cytotoxicity Assay to monitor cytotoxicity in HEK293 cells - 24 hour (AID 1224875); conditions: CellTox Green fluorescence, stronger effect = higher value; series mostly up to 76.8 µM; note: nearly all actives have a fitted effect of over 45% in size
Procedure, shortened: as §1

[4] = A CellTox Green Cytotoxicity Assay to monitor cytotoxicity in HepG2 cells - 16 hour (AID 1224876); conditions: CellTox Green fluorescence; series mostly up to 76.8 µM; note: nearly all actives have a fitted effect of over 45% in size
Procedure, shortened: (§2)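 Real-time cytotoxicity: fluorescence of a cell-impermeant cyanine dye binding DNA of dead HepG2 cells, measured repeatedly (0–40 h) during compound exposure at 37 C. Cells seeded 600/well with reagent, dosed after 5 h.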

[5] = qHTS RealTime-Glo MT Cell Viability Assay in HepG2 cells - 32 hour (AID 1224877); conditions: RealTime-Glo luminescence; series mostly up to 76.8 µM; note: nearly all actives have a fitted effect of over 55% in size
Procedure, shortened: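 HepG2 cells (600/well) were dispensed with RealTime-Glo reagents, incubated 5 h at 37 °C, then treated with compounds in DMSO for up to 40 h. Nonlytic NanoLuc luminescence reflecting viable cells was read at each stated time point.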

[6] = A CellTox Green Cytotoxicity Assay to monitor cytotoxicity in HepG2 cells - 24 hour (AID 1224878); conditions: CellTox Green fluorescence; series mostly up to 76.8 µM; note: nearly all actives have a fitted effect of over 45% in size
Procedure, shortened: as §2

[7] = qHTS RealTime-Glo MT Cell Viability Assay in HEK293 cells - 0 hour (AID 1224880); conditions: RealTime-Glo luminescence; series mostly up to 76.8 µM
Procedure, shortened: (§3)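 Luminescence, which tracks viable cell number through reduction of the prosubstrate to a NanoLuc substrate, was read over continuous 37 C culture. Cells (600/well) were premixed with reagent and rested 5 h before 23 nL of compound in DMSO was pinned.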

[8] = qHTS RealTime-Glo MT Cell Viability Assay in HEK293 cells - 40 hour (AID 1224874); conditions: RealTime-Glo luminescence; max response: stronger effect = lower value; note: nearly all actives have a fitted effect of over 50% in size; note: potency is the fitted concentration of half-maximal effect
Procedure, shortened: as §3

[9] = A CellTox Green Cytotoxicity Assay to monitor cytotoxicity in HepG2 cells - 40 hour (AID 1224879); conditions: CellTox Green fluorescence; series mostly up to 76.8 µM; note: nearly all actives have a fitted effect of over 40% in size; note: potency is the fitted concentration of half-maximal effect
Procedure, shortened: as §2
% is set by controls: 0 for no effect and ±100 for the full control effect.

CC1=C(C/C=C(\C)CCC[C@H](C)CCC[C@H](C)CCCC(C)C)C(=O)c2ccccc2C1=O
inactive: Potency [1] | outcome [2] | outcome [3] | outcome [4] | Potency [5] | outcome [6] | Potency [7]

CC[N+](C)(CC)CCOC(=O)C1c2ccccc2Oc2ccccc21
inactive: Potency [1] | outcome [2] | max response [8] 3.05% | outcome [4] | Potency [5] | outcome [6] | Potency [7]

CC1OC1C1CCC2(C)OC2C1 (stereo unspecified)
inactive: Potency [1] | outcome [2] | max response [8] 1.23% | Potency [5] | Potency [7]

COC(=O)Nc1ccc(Cl)c(Cl)c1
inactive: Potency [1] | outcome [2] | max response [8] -27.2% | outcome [4] | Potency [5] | outcome [6] | Potency [9] | Potency [7]

CC[N+](CC)(CC)CCOc1cccc(OCC[N+](CC)(CC)CC)c1OCC[N+](CC)(CC)CC
inactive: Potency [1] | outcome [2] | max response [8] 2.7% | outcome [4] | outcome [6] | Potency [9] | Potency [7]

O=C1c2ccccc2C(=O)c2cc(O)ccc21
inactive: Potency [1] | outcome [2] | outcome [3] | outcome [4] | Potency [5] | outcome [6] | Potency [9] | Potency [7]

COc1cc2c(cc1OC)-c1cc3ccc(OC)c(OC)c3c[n+]1CC2
inactive: Potency [1] | outcome [2] | outcome [3] | outcome [4] | Potency [5] | outcome [6] | Potency [9] | Potency [7]
active: Potency [8] 44100 nM

CC(=O)O[C@@]12CO[C@@H]1C[C@H](O)[C@@]1(C)C(=O)[C@H](O)C3=C(C)[C@@H](OC(=O)[C@H](O)[C@@H](NC(=O)OC(C)(C)C)c4ccccc4)C[C@@](O)([C@@H](OC(=O)c4ccccc4)[C@H]21)C3(C)C
inactive: Potency [1] | outcome [2] | outcome [3] | outcome [4] | Potency [5] | Potency [7]
active: Potency [8] 33.8 nM | Potency [9] 6 nM

CCCCOCCOC(=O)COc1cc(Cl)c(Cl)cc1Cl
inactive: Potency [1] | outcome [2] | max response [8] 4.7% | outcome [3] | outcome [4] | Potency [5] | outcome [6] | Potency [7]

C[C@H]1[C@H](NC(=O)/C(=N/OC(C)(C)C(=O)O)c2csc(N)n2)C(=O)N1S(=O)(=O)O (stereo in doubt)
inactive: Potency [1] | outcome [2] | max response [8] 5.51% | outcome [4] | Potency [5] | outcome [6] | Potency [9] | Potency [7]

CN(C)C(=O)Oc1cccc([N+](C)(C)C)c1
inactive: Potency [1] | outcome [2] | max response [8] 6.55% | outcome [4] | Potency [5] | outcome [6] | Potency [9] | Potency [7]

CCCC[N+](C)(CCCC)CCCC
inactive: Potency [1] | outcome [2] | max response [8] -1.08% | outcome [4] | Potency [5] | outcome [6] | Potency [9] | Potency [7]

CC(=O)c1ccc2ccccc2c1
inactive: Potency [1] | outcome [2] | max response [8] 8.54% | Potency [5] | Potency [7]
